Screens: PubChem, National Center for Advancing Translational Sciences (NCATS)
Rab9 promoter act: Rab9 promoter activation | Huh7 Rab9 promoter-luciferase reporter, luminescence, 24 h | Potency, µM (highest dose often 9.22 µM), inactives show at the top dose activation, negative = inhibition, hits mostly activators | 2.8% of 320,000 active | AID 485297; also: % of control where 0% means no effect; nearly all actives have a fitted effect of over 60% in size
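Luminescence from Amplite-detected luciferase (10 minutes, ambient) reports Rab9 promoter activation. Before that, stable Rab9-luciferase Huh7 cells (1500/well, reduced-serum OP-MEM I plus 10% FBS) were exposed to compound for 24 hours at 37C.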
FLuc counter: firefly luciferase modulation, counter-screen for miR-21 project | purified FLuc, Km substrates, luminescence inhibition | Potency, µM (highest dose often 57.5 µM), for inactives: top-dose activity change, negative = inhibition, actives largely listed as inhibitors | P08659 | 6.9% of 360,000 active | AID 588342;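 also: plate controls were vehicle for no effect and reference inhibitor for full effect; nearly all actives have a fitted effect of over 55% in size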
Target sequence (P08659 whole entry, looked up): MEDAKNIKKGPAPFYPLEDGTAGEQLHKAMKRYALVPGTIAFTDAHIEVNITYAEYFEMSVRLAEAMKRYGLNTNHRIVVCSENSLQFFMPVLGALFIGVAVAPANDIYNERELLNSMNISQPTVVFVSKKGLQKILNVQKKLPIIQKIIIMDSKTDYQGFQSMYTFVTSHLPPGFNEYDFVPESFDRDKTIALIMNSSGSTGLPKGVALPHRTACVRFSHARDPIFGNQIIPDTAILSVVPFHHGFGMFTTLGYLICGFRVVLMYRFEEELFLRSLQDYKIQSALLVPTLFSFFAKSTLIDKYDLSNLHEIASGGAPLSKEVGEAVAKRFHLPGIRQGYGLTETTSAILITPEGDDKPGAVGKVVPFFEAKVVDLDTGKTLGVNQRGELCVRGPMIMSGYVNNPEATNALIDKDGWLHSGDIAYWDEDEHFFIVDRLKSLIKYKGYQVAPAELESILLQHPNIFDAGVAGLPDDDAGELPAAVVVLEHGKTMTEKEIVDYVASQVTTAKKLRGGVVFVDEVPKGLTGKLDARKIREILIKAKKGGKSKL
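Purified P. pyralis luciferase, 10 nM final, with Km-level 10 uM D-luciferin and 10 uM ATP in 50 mM Tris acetate pH 7.5, 10 mM Mg acetate, 0.01% Tween-20, 0.05% BSA; 6-point qHTS titration about 60 µM downward; luminescence read.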
SMN2 splice enh: enhancers of SMN2 splice variant expression; HEK293 SMN2-luciferase splicing reporter, luminescence, 30-36 h; Potency, µM (highest dose often 46.1 µM), without a hit: at the top dose activity change, positive = activation, most hits filed as activators; 2.8% of 210,000 active; AID 1458; also: % of control where 0% means no effect; nearly all actives have a fitted effect of over 55% in size
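HEK293 cells carry an SMN2 […]–luciferase reporter in which exon 7 inclusion puts luciferase in frame. Cells were plated 10-12 h before compound addition, then incubated 30-36 h at 37C. ONE-Glo luminescence was read; sodium butyrate at 4.5 mM final served as control.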
ELG1 genotoxic: inducers of genotoxicity in HEK293T ELG1-luciferase cells. Potency, µM (titrated, usually from 46 µM), for the others: at the highest dose activity change, positive = activation, hits mostly activators. 1.3% of 330,000 active. HEK293T ELG1-luciferase reporter, luminescence, 16 h; also: % of control where 0% means no effect; nearly all actives have a fitted effect of over 60% in size
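DMSO vehicle served as control against compound-treated ELG1-luciferase HEK293T cells; exposure lasted 16 hr at 37 °C and 5% CO2, followed by ONE-Glo luminescence detection after 30 min.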
NPC1 promoter act: NPC1 promoter activation | Huh7 NPC1 promoter luciferase reporter, 24 h | Potency, µM (titrated, usually from 9.22 µM), without a hit: top-dose activation, actives largely listed as activators | 2.4% of 320,000 active | AID 485313; also: % of control where 0% means no effect; nearly all actives have a fitted effect of over 60% in size
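In 1536-well qHTS, Huh7 cells harboring an NPC1 promoter–luciferase construct received compound for 24 h; activation was quantified by luminescence following luciferase reagent addition.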
KinaseGlo FLuc: blocks Kinase-Glo luciferase, a counter-screen artifact | 0.28% of 200,000 active | Potency, µM (titrated, usually from 38.3 µM), without a hit: top-dose activity change, negative = inhibition, hits mostly inhibitors | Q27757 | Kinase-Glo luciferase, ATP luminescence, 8 min; also: % is scaled to controls: 0 for no effect and ±100 for the full control effect; nearly all actives have a fitted effect of over 60% in size
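Kinase-Glo luciferase light output from ATP and luciferin was measured with 10 uM ATP, within the enzyme's linear range. Buffer: 50 mM imidazole pH 7.2, 50 mM KCl, 7 mM MgCl2, 0.01% Tween 20, 0.05% BSA; luminescence read after 8 min at ambient temperature.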
* = called active by the depositor; u = inconclusive; x = no result shown; [ ] = dose if it differs, or a comment. Hits are enriched below; roughly 7.4% of the tested compounds scored in any of these assays. Calls follow the shape of the dose curve; as a rule, active = well fitted curve in the direction sought with a large enough effect; inconclusive = small, poorly fitted or top-dose-only effect, or another doubt; inactive = no such curve, though single readings can be large; an effect the other way counts as inactive or inconclusive. Potency is read from the fitted curve at half-maximal effect.

SMILES | Rab9 promoter act | FLuc counter | SMN2 splice enh | ELG1 genotoxic | NPC1 promoter act | KinaseGlo FLuc
Cc1cnc(NC(=O)c2cc3c(s2)CCCC3)s1 | 0.71µM* | 0.27µM* | u | u | u | -14%
O=C(/C=C/c1ccco1)Oc1ccc(C(=S)N2CCOCC2)cc1 | -2% | u | -55% | 17% | 0% | -1%
CCOc1ccc(NC(=O)CSc2nc(NS(=O)(=O)c3ccc(C)cc3)cc(=O)[nH]2)cc1 | 1% | 21µM* | x | 0% | 0% | x
Cc1occc1C(=O)NNC(=O)c1cccc(F)c1 | 8% | -2% | 12% | 3% | 0% | 3%
CC(C)OCCCNC(=O)C1CCC(CNS(=O)(=O)c2ccccc2)CC1 (stereo not drawn) | -5% | 8% | -37% | 0% | -1% | 7%
O=C(NCCC1=CCCCC1)NC1CCCCC1 | 0.79µM* | 6.7µM* | 7.1µM* | u | 1.4µM* | 0%
COCCNc1ncnc2c1cnn2-c1cc(Cl)ccc1C | x | -2% | x | x | x | x
CN1CCc2c(sc3c2C(=O)NC(c2ccc(OC(=O)c4ccc(C(C)(C)C)cc4)cc2)N3)C1 (stereo not drawn) | x | 11µM* | -1% | x | x | x
COc1ccc(-c2cc(C(=O)NC3CCCC3)no2)cc1OC | 25% | -3% | 2% | 7% | u | -3%
CCc1ccc(-c2cc3c(=O)n(CC(=O)NCCCN4CCN(C)CC4)ncn3n2)cc1 | 2.8µM* | 2.4µM* | x | u | 2.8µM* | x
COc1ccc(-c2nc3nc(C)cc(C)n3n2)cc1 | u | 11µM* | 13µM* | u | u | -18%
O=S(=O)(NCc1ccc(F)cc1)c1ccc(Br)cc1Br | -8% | 1% | x | 0% | -2% | x
CCCOc1ccc(OCCSc2ncccn2)cc1 | 4µM* | 6.7µM* | 16µM* | 10µM* | 3.2µM* | -5%
Cc1ccnc(NC(=O)c2cc3ccccc3oc2=O)c1 | 1.1µM* | 0.85µM* | 11µM* | u | 1.6µM* | 11µM*
CCOc1ccc(/C=C/C(=O)c2c(O)cc(C)oc2=O)cc1 | u | 6.7µM* | x | 16% | u | x
Cn1c(N/N=C/c2ccccc2)nc2sc3c(c2c1=O)CCC3 | -2% | 15µM* | -26% | 1% | 1% | -6%
CC(N)(Cc1ccc(O)c(O)c1)C(=O)O (stereo not drawn) | 1%[46.1 µM] | x | -26% | x | -7%[46.1 µM] | -20%
COc1ccc(N(CC(=O)NC2CCCCC2)C(=O)c2ccc(C)s2)c(OC)c1 | -1% | 2% | x | -3% | -1% | x
Cn1ccnc1SCC(=O)N1CCc2ccccc21 | 2.8µM* | 15µM* | x | u | 2.2µM* | x
NC(=O)CSc1nc2cc3c(cc2c(=O)n1CCCCCC(=O)NCc1ccc2c(c1)OCO2)OCO3 | x | 0% | x | x | x | x
O=C(N/N=C/c1ccccc1O)c1ccc2c(c1)OCO2 | -17% | 2.7µM* | x | 15µM* | u | x
Cc1c(C(=O)N(C)C2CCCCC2)sc2ncnc(N3CCN(c4ccccc4)CC3)c12 | -1% | 0% | x | -10% | 2% | x
Cc1ccc(-c2cn3c(n2)sc2cc(C(=O)NC4CCCCCC4)ccc23)c(C)c1 | x | -1% | x | x | x | x
O=C(Nc1ccc2c(c1)OCO2)NC1CCN(Cc2ccccc2)CC1 | 2% | 17µM* | u | u | 12% | -2%
Cc1ccc(NC(=O)/C(C#N)=C/c2cc(C)n(-c3ccc(F)cc3)c2C)cc1C | x | -2% | 17% | x | x | x
SMILES | Rab9 promoter act | FLuc counter | SMN2 splice enh | ELG1 genotoxic | NPC1 promoter act | KinaseGlo FLuc
Cc1ccc(/C=N/Nc2cc(C)nc(NCc3ccccc3)n2)cc1 | -6% | 11µM* | x | -5% | -2% | x
O=c1ccc2cc(S(=O)(=O)N3CCOCC3)ccc2o1 | 2% | 9% | 7.9µM* | 0% | -4% | 1%
Cc1cc(NC(=O)CSc2cn(CCNC(=O)c3ccc(F)cc3)c3ccccc23)no1 | 0% | 17µM* | -4% | 0% | 1% | -1%
Cc1nn(-c2ccccc2)c2nc(C3CC3)cc(C(=O)Nc3ccc(F)cc3)c12 | x | 3% | x | x | x | x
Cc1ccc(C(=O)NC(=S)Nc2ccccc2C(F)(F)F)cc1C | -2% | 24µM* | -17% | 1% | 3% | 0%
CCOc1ccc2nc(N3CCCC(C(=O)NCCc4ccc(OC)cc4OC)C3)sc2c1 (stereo not drawn) | x | u | 14µM* | x | x | x
N#Cc1ccc(CN2CC3(CCN(C(=O)c4csnn4)CC3)C2)cc1 | x | x | -1% | x | x | 0%
Cc1cccc(NC(=O)Cn2nnc3ccccc32)c1 | 2.8µM* | u | 2% | u | 2.8µM* | -2%
CC(C)n1nc(C(=O)Nc2cccc(S(=O)(=O)N3CCOCC3)c2)c2ccccc2c1=O | 0% | 2% | x | 0% | -1% | x
O=C(CSc1nnc(NC(=O)C2CC2)s1)NCc1ccco1 | -3% | -8% | 24% | 0% | 0% | -3%
COc1ccc(Cl)cc1NC(=O)c1cc(C)nn1-c1ccccc1 | x | 7% | -25% | x | x | x
CCOC(=O)CNC(=O)CSc1nnc(NC(=O)c2ccc(S(=O)(=O)N3CCOCC3)cc2)s1 | 0% | u | x | 3% | -2% | x
COc1ccc2nc(SCc3ccccc3C)nc(C)c2c1 | u | u | 22µM* | u | u | 1%
Nc1ccccc1-c1nc2ccccc2c(=O)o1 | 17% | 11µM* | x | 1% | 8% | x
Cc1cnc(C(=O)OCC(=O)c2ccc(F)cc2)cn1 | 0% | -16% | x | 9% | -1% | x
O=C(NCc1cccnc1)NC1CC(=O)N(c2ccc3c(c2)OCCO3)C1 (stereo not drawn) | -4% | 5% | 27% | 0% | -6% | 11%
CCOc1ccccc1N1CCN(C(=O)C2=CC=CN3CCS(=O)(=O)N=C23)CC1 | 0% | -1% | x | 0% | 1% | x
COc1ccc2c(c1O)C(=O)c1ccccc1C2=O | u | u | x | 14% | u | x
N/C(=N\OC(=O)COc1cc(Cl)c(Cl)cc1Cl)c1ccncc1 | u | 13µM* | 14µM* | 18µM* | u | 3%
COC(=O)c1ccc(/C=N/n2cnnc2)cc1 | 8% | -1% | -9% | -1% | 3% | -1%
CN(C)c1ccc(-c2nnn(CC(=O)Nc3ccccc3N3CCOCC3)n2)cc1 | 9% | 27µM* | -12% | -2% | 30% | -3%
CCCN(CC(=O)Nc1ccc(F)c(F)c1F)C(=O)c1ccc(N2CCCC2=O)cc1 | -7% | -1% | x | -1% | 0% | x
CC1CCN(C(=O)c2cc(-c3ccc(Cl)cc3)on2)CC1 | x | 6µM* | 15% | x | x | x
CCCC(=O)Nc1ccc2c(c1)nc(CCNC(=O)c1ccccc1)n2C | -4% | 4% | -2% | -1% | 2% | -3%
